Only some compounds are listed: those with a hit (about 6.2% of all), similar ones and a draw of the others.
S2 tox: reduces viability in counter-screen for ATXN expression inhibitors; S2 cells (HEK-293 line with an ATXN2-luciferase reporter) viability, CellTiter-Fluor protease fluorescence, 24 h; Potency, µM (doses to about 56.7 µM), hits mostly cytotoxic; actives 0.49% (n = 400,000); also: nearly all actives have a fitted effect of over 40% in size
KB-V1 cytotox: kills drug-selected multidrug resistant KB-V1 cells. KB-V1 MDR cells viability, CellTiter-Glo, 72 h. Potency, µM (titrated, usually from 46.1 µM), most hits filed as cytotoxic. actives 3.4% (n = 400,000); also: % is scaled to controls: 0 for no effect and ±100 for the full control effect; nearly all actives have a fitted effect of over 60% in size
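Potencies derive from concentration-effect curves fitted to normalized luminescence (CellTiter-Glo) of KB-V1 cells treated for 72 h at 37 degrees C in phenol-red-free DMEM containing 10% FBS.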
HT1080 IDH1KD tx: toxicity to HT-1080 IDH1 knockdown cells (counter line). Potency, µM (titrated, usually from 46.1 µM), inactives show top-dose activity, negative = toxicity, hits mostly cytotoxic. HT-1080 IDH1 knockdown viability, ATP luminescence, 48 h. actives 2% (n = 360,000);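 also: 0% = DMSO wells and -100% = cell-free medium wells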
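After a 2 h attachment period, IDH1KD HT-1080 cells took pin-transferred compound for 48 h at 37 °C; ATP-based luminescence after 10 min room-temperature reagent incubation reported viability.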
KB-3-1 tox: kills parental KB-3-1 adenocarcinoma cells | KB-3-1 viability, CellTiter-Glo ATP luminescence, 72 h | Potency, µM (highest dose often 46.1 µM), hits mostly cytotoxic | actives 1.4% (n = 400,000) | AID 1347075; also: % is scaled to controls: 0 for no effect and ±100 for the full control effect; nearly all actives have a fitted effect of over 60% in size
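Viability of parental KB-3-1 cells, measured by CellTiter-Glo luminescence, followed a 72 h incubation at 37 °C with pinned compounds in phenol-red-free DMEM containing 10% FBS.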
HT1080-NT tox: kills 2HG-producing HT-1080-NT fibrosarcoma cells | actives 1.6% (n = 360,000) | AID 686970 | HT-1080-NT fibrosarcoma viability, CellTiter-Glo ATP luminescence, 48 h | Potency, µM (top dose mostly 46.1 µM), inactives show at the highest dose activity, negative = less viability, most hits filed as cytotoxic;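 also: NT is the 2HG producing partner of a matched IDH1 knockdown line; 0% = DMSO-treated cells and -100% = media-only wells without cells; nearly all actives have a fitted effect of over 55% in size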
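Luminescent CellTiter-Glo readout after 48 hours of compound exposure at 37 degrees C defined viability of HT-1080-NT cells. Activity was normalized to DMSO wells and cell-free media wells; concentration-response curves were fitted and assigned curve classes.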
ATXN2 expr inh: inhibitors of ATXN2 expression; HEK-293 ATXN2-luciferase reporter, luminescence, 24 h; actives 0.72% (n = 360,000); Potency, µM (highest dose often 57 µM), for the others: at the top dose activity change, negative = inhibition, most hits filed as inhibitors; also: % is scaled to controls: 0 for no effect and ±100 for the full control effect; nearly all actives have a fitted effect of over 55% in size
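qHTS (up to 57 uM final) was run with 24 h compound exposure of reporter cells at 37 °C. Each well was multiplexed: SteadyGlo luminescence measured ATXN2-luciferase expression after a fluorogenic Gly-Phe-AFC viability readout (25 uM final).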
Starred values were filed as active, the others as inactive; i = inactive; ? = inconclusive; · = no result given; [ ] = another dose, or the depositor's remark. Calls follow the shape of the dose curve; as a rule, active = well fitted curve in the direction sought with a large enough effect; inconclusive = small, poorly fitted or top-dose-only effect, or another doubt; inactive = no such curve, though single readings can be large; an effect the other way counts as inactive or inconclusive. Potency is read from the fitted curve at half-maximal effect.

SMILES	S2 tox	KB-V1 cytotox	HT1080 IDH1KD tx	KB-3-1 tox	HT1080-NT tox	ATXN2 expr inh
Cc1cc(-c2n[nH]c(=S)n2/N=C/c2ccc(Cl)c([N+](=O)[O-])c2)n[nH]1	i	i	4.61µM*	?	6.51µM*	-19.0%
O=C(C1CCCCC1)N1CCOc2ccc(CN3CCN(Cc4ccccn4)CC3)cc2C1	i	·	·	·	·	·
COc1ccc(CCNC(=O)CCCn2c(=O)c3ccccc3n(CC(=O)Nc3ccc(C)cc3Cl)c2=O)cc1OC	·	i	·	i	·	-2.7%
CCOC(=O)c1cnc2c(C)c(Cl)ccc2c1N1CCN(CC)CC1	i	i	14.6µM*	i	14.6µM*	-14.1%
COc1ccccc1NS(=O)(=O)c1cccc(NC(=O)Nc2ccccc2)c1	i	20.6µM*	-9.4%	?	-9.0%	-28.9%
CCOC(=O)c1c(NC(=O)CSc2nc3ccccc3s2)sc(C)c1C	i	13µM*	-2.5%	i	-1.8%	-10.8%
CCCCCOc1ccc(/C=C/C(=O)Nc2sc(C)c(C)c2C(=O)OCC)cc1OC	i	i	·	i	·	13.9%
CN(Cc1ccccc1)c1ccc(-c2nc(-c3ccccn3)no2)cc1[N+](=O)[O-]	?	?	·	?	·	-17.8%
CCc1ccccc1NC(=O)C(C)n1c(=O)cc(C)c2c(C)nn(-c3ccccc3)c21 (stereo not given)	i	i	·	i	·	6.5%
COC(=O)c1ccc(C(=O)OC)c(NC(=S)N2CCCCC2C)c1 (stereo not given)	i	14.6µM*	7.6%	i	15.5%	20.5%
CC1CCCN(C(=S)SCC(=O)c2cc(Br)cc(Br)c2O)C1 (stereo not given)	·	i	-27.4%	i	-15.6%	·
O=C(c1cccc(S(=O)(=O)Nc2ccccc2Cl)c1)N1CCCCCC1	i	18.4µM*	2.7%	i	-4.0%	4.5%
CCN1CCCC1CN(Cc1cc2ccc(C)cc2[nH]c1=O)C(=S)Nc1ccccc1OC (stereo not given)	i	i	?	?	?	-3.2%
Cc1ccc(-c2ccc(CN3C(C(C)C)C(=O)N(Cc4cn(CCC5OCCO5)nn4)CCS3(=O)=O)cc2)c(C)c1 (stereo not given)	?	?	23.1µM*	?	?	?
COc1ccc(/C=C(/CC(=O)Nc2ccccc2)c2nc3ccccc3s2)cc1	i	i	-2.9%	i	-7.0%	26.3%
Cc1cc(Br)ccc1NC(=O)COc1cc(=O)n(C)c2ccccc12	i	i	·	i	·	-0.8%
CCCCCC(=O)N/N=C(\C)c1ccccn1	i	5.17µM*	-24.3%	?	1.3%	?
Cc1cc[n+](CCC2CCCCC2)c2ccccc12	·	i	·	2.06µM*	·	·
CCCCOc1ccc(C(=O)Nc2ccc3c(c2)CCCN3C(=O)c2cccs2)cc1	i	?	·	?	·	-7.2%
O=C(Cc1cccc2ccccc12)NO	·	·	8.3%	·	-0.2%	·
CCOC(=O)c1sc(N2C(=O)c3oc4ccc(C)cc4c(=O)c3C2c2ccccc2F)nc1C (stereo not given)	i	?	·	i	·	-7.8%
CC(=O)N1CCN(c2ccc(NC(=O)c3ccc(Br)o3)cc2Cl)CC1	i	i	-1.5%	i	3.8%	·
COc1ccc(/C=N/NC(=O)c2cccnc2)cc1O	i	i	17.0%	i	7.2%	1.3%
O=C(Nc1ccc(N2CCOCC2)c(Cl)c1)c1ccc([N+](=O)[O-])o1	?	i	4.61µM*	i	6.51µM*	·
CCOC(=O)c1[nH]c2ccccc2c1NC(=O)c1cc(OC)cc(OC)c1	i	8.2µM*	·	i	·	-6.3%
SMILES	S2 tox	KB-V1 cytotox	HT1080 IDH1KD tx	KB-3-1 tox	HT1080-NT tox	ATXN2 expr inh
Cc1cc(NC(=O)CSc2nnc3c(C)cc4c(C)ccc(C)c4n23)no1	?	3.26µM*	6.31µM*	i	6.31µM*	-15.9%
COc1cccc(S(=O)(=O)NCc2ccc(C(=O)Nc3cccc(Cl)c3)cc2)c1	?	?	-17.3%[9.24 µM]	?	?	15.8µM*
CC(C)(C)NC(=O)NCC1CCCC1NC(=O)NC(C)(C)C (stereo not given)	i	25.9µM*	1.1%	i	0.3%	·
CCNS(=O)(=O)c1ccc(CCC(=O)N2CCN(Cc3ccccc3)CC2)cc1	i	i	11.0%	i	1.9%	-12.4%
COC(CNC(=O)c1ccc(N2CCc3ccccc32)c([N+](=O)[O-])c1)OC	i	14.6µM*	3.0%	?	6.3%	-5.3%
COC(=O)[C@@H]1CCCN1C(=O)c1c(OC)cc(=O)n2c1CCN(Cc1ccc3c(c1)OCCO3)CC2	i	·	·	·	·	·
COc1ccc(-c2c(C)nc(N)nc2-c2ccc(OCc3ccc(C)cc3)cc2O)cc1OC	i	2.31µM*	-14.1%	i	-4.9%	-3.6%
O=C1C2C3C=CC(C3)C2C(=O)N1c1ccc(Cc2ccncc2)cc1 (stereo not given)	i	i	?	i	-5.6%	-1.0%
Cc1cnn(CCC(=O)NNC(=S)Nc2ccccc2)c1	i	?	8.91µM*	i	7.08µM*	9.0%
CNC(=O)c1cccc(-c2ccc3c(N4CCOC[C@H]4C)nc(N4CCOC[C@H]4C)nc3n2)c1	·	·	·	·	·	-31.9%
Cc1cc(C)c(S(=O)(=O)N2CCN(C(=O)c3ccccc3OCc3c(C)noc3C)CC2)c(C)c1	i	7.31µM*	-0.4%	i	-7.2%	-15.2%
CN(CCCNC(=O)C1CCC(=O)N1Cc1ccccc1Cl)c1ccccc1 (stereo not given)	i	23.1µM*	-16.1%	i	-1.6%	-10.9%
N#CCCN(C(=O)COC(=O)c1cccc(S(=O)(=O)N2CCCCCC2)c1)c1ccc(F)cc1	i	13µM*	14.7%	i	-2.3%	7.0%
Clc1ccc(-c2nn3c(-c4cc(-c5ccccc5)n[nH]4)nnc3s2)cc1	·	?	·	i	·	·
CN(C)CC1CCC/C(=C/c2ccc(Cl)cc2)C1=O (stereo not given)	11.9µM*	?	?	?	-15.6%	?
O=C(NCC1CCC2(CCN(Cc3c[nH]c4ccccc34)CC2)O1)C1CCOCC1 (stereo not given)	i	·	·	·	·	·

Assay outcomes as filed in PubChem BioAssay.
